We go through 40 compounds from PubChem BioAssay (Tox21).

Several values for one entry are separate records, joined by “and”; a condition that tells them apart may be missing. Identical values can stand only once. Inconclusive results are not listed. A call without a number means that no potency is given here. The source holds several records for some structures; these can differ, active in one and inactive in another. Activity calls are given as the source filed them. Calls follow the shape of the dose curve; as a rule, active = well fitted activation curve with a large enough effect in the signal ratio in the repeat runs (not every such curve was filed as active); inconclusive = weak or mixed curves, or effect the other way; inactive = no such curve, though single readings can be large or run the other way; the % refers to the signal ratio.
Potency is read from the fitted curve at half-maximal effect.

Sequence of Glucocorticoid receptor (Homo sapiens) (P04150 whole entry, looked up): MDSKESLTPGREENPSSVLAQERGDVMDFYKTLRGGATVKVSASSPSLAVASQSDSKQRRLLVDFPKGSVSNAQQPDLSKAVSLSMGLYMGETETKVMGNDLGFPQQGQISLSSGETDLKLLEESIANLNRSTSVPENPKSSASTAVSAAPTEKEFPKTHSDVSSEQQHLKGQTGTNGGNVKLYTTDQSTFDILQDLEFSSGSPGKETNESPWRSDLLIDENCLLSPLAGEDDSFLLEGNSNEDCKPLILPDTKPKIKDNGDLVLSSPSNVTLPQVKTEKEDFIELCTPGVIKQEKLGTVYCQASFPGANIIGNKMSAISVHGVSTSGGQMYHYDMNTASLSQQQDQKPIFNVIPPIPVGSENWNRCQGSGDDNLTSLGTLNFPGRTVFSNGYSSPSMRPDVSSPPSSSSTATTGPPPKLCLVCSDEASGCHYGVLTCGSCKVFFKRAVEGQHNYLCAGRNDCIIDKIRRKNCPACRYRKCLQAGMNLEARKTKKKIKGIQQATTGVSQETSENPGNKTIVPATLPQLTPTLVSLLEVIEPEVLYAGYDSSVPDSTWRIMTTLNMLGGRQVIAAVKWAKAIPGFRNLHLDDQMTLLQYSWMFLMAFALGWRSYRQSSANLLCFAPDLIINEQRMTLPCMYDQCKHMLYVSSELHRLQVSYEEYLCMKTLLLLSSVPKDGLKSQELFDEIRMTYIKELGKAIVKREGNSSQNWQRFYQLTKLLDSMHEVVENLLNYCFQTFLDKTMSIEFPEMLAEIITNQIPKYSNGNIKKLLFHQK

The test concerns the target Glucocorticoid receptor (Homo sapiens) (UniProt P04150). Briefly: qHTS assay to identify small molecule agonists of the glucocorticoid receptor (GR) signaling pathway (AID 720691). Conditions: GR-bla HeLa, beta-lactamase reporter ratio, 18 h; activation: at 62.4 µM (top of the series). From the text:
U.S. Tox21 Program National Center for Advancing Translational Sciences [NCATS] NIH Chemical Genomics Center [NCGC] U.S. Environmental Protection Agency [EPA] National Institutes of Environmental Health Sciences [NIEHS] National Toxicology Program [NTP] U.S. Food and Drug Administration [FDA] Tox21 Assay Overview: The Glucocorticoid receptor (GR) is one of the members of the nuclear receptor family of ligand-dependent transcription factors. GR plays a critical role in carbohydrate, protein and lipid metabolisms and programmed cell death. CellSensor GR-bla HeLa cell line (Invitrogen) contains a beta-lactamase reporter gene under the control of the glucocorticoid response element stably integrated into HeLa cells, a cervical cancer cell line that expresses glucocorticoid receptor. The activation of the reporter gene under culture conditions can be detected by fluorescence intensity. This cell line has been used to screen the Tox21 10K compound library and to identify the compounds that activate the GR signaling.
Tox21 Assay Protocol Summary: The GR-bla HeLa cells were dispensed at 1500 cells/6 ul/well in 1536-well black wall/clear bottom plates using a Multidrop Combi (ThermoFisher Scientific, Waltham, MA) dispenser. After the assay plates were incubated at a 37 C/5% CO2 incubator for 4 hours, 23 nL of compounds dissolved in DMSO, positive controls or DMSO only was transferred to the assay plate by a pintool station (Kalypsys, San Diego, CA). The plates were incubated at 37 C for 18 hours. After 1 uL of LiveBLAzerTM B/G FRET substrate was added using a Flying Reagent Dispenser (Aurora Discovery, San Diego, CA), the plates were incubated at room temperature for 2 hours, and fluorescence intensity was measured by an Envision plate reader (PerkinElmer, Shelton, CT).
Take `CC(C)=CC1C(C(=O)OC(C#N)c2cccc(Oc3ccccc3)c2)C1(C)C` (stereo not given): the Potency result is “inactive”. Take `CCCCN(CCCC)C(=S)S`: the Potency result is “inactive”. Still for that read-out and setting: the entry for `O=[N+]([O-])C(Br)Br` is “inactive”. The same measure, in the same setting: the entry for `CCC(C)Nc1c([N+](=O)[O-])cc(C(C)(C)C)cc1[N+](=O)[O-]` (stereo not given) is “inactive”. On the same count and under the same terms, the entry for `COP(=S)(NC(C)C)Oc1ccc(C)cc1[N+](=O)[O-]` (stereo not given) is “inactive”; for `OCC(Br)CBr` (stereo not given) it is “inactive”. Consider `C[C@]12C/C(=C/O)C(=O)C[C@@H]1CC[C@@H]1[C@@H]2CC[C@@]2(C)[C@H]1CC[C@]2(C)O`, for which the Potency result was “inactive”. For the compound `c1ccc2c(c1)cc1ccc3cccc4ccc2c1c34`, the Potency was 25 µM [fluorescent] (active). On to `Cc1ccc2cc3c(ccc4ccccc43)c3c2c1CC3`, for which the Potency result is “inactive”. With `CCOP(=O)(Sc1ccccc1)Sc1ccccc1`, the Potency entry was “inactive”. Same read-out and setting: the entry for `CSC1=N[C@@](C)(c2ccccc2)C(=O)N1Nc1ccccc1` is “inactive”; for `Clc1ccc(C2(Cn3cncn3)OCCO2)c(Cl)c1` it is “inactive”; for `COP(=S)(OC)Oc1ccc([N+](=O)[O-])c(C)c1` it is “inactive”. Still for that read-out and setting: the entry for `CCOC(=O)CCN(SN(C)C(=O)Oc1cccc2c1OC(C)(C)C2)C(C)C` is “inactive”. Take `CNC(=O)/C=C(\C)OP(=O)(OC)OC`: the Potency entry is “inactive”. For `CN1CCc2cc(Cl)c(O)cc2[C@H]2c3ccccc3CC[C@@H]21`, the Potency result is “inactive”. Turning to `CCN(CC)CCN1C(=O)CN=C(c2ccccc2F)c2cc(Cl)ccc21`, the Potency result was “inactive”. The same measure, in the same setting: the entry for `Clc1cc(Cl)c(-c2cc(Cl)c(Cl)cc2Cl)cc1Cl` is “inactive”. On the same count and under the same terms, to `BrCCCBr` belongs “inactive”.

As to `CNC(=O)CSP(=O)(OC)OC`, the Potency result is “inactive”. For `CN(C)CCc1c[nH]c2ccccc12`, the Potency entry is “inactive”. The same measure, in the same setting: the entry for `Nc1nc(N)nc(Cl)n1` is “inactive”. Turning to `CN`, the Potency entry was “inactive”. Take `CC(Cl)CCl` (stereo not given): the Potency entry was “inactive”.

With `CC(C)c1c(CN(C)C(C)Cc2ccccc2)n(C)n(-c2ccccc2)c1=O` (stereo not given), the Potency entry was “inactive”. Still for that read-out and setting: the entry for `CC1CCCC1` is “inactive”. Same read-out and setting: to `ClC1=C(Cl)[C@]2(Cl)[C@@H]3[C@H]4C[C@H]([C@@H]5O[C@H]45)[C@@H]3[C@@]1(Cl)C2(Cl)Cl` belongs “inactive”. `C=CCBr`: the Potency result is “inactive”. Same read-out and setting: the entry for `CCCCc1ccccc1` is “inactive”; for `CC(Cc1ccc(OCC(=O)O)cc1)NCC(O)c1csc(C(F)(F)F)n1` (stereo not given) it is “inactive”. Still for that read-out and setting: the entry for `CCN(CC)C(=S)S` is “inactive and 4.9 µM (active)”.

For `Clc1c(Cl)c(Cl)c(Cl)c(Cl)c1Cl`, the activation is -0.383% [at 6.9 µM] (inactive). As for `CO/N=C(/C1=NOCCO1)c1ccccc1Oc1ncnc(Oc2ccccc2Cl)c1F`, the Potency entry is “inactive”. On the same count and under the same terms, to `O=[N+]([O-])c1cccc2cccc([N+](=O)[O-])c12` belongs “inactive”; to `Nc1cc(Cl)ccc1Cl`, “inactive”. In the case of `N#CSCc1ccccc1`, the Potency result was “inactive”. The same measure, in the same setting: to `CC(Cc1ccc(O)cc1)NCC(O)c1cc(O)cc(O)c1` (stereo not given) belongs “inactive”.

In the case of `CCC1(CC)C(=O)N=C(O)NC1=O`, the Potency result was “inactive”. `O=[N+]([O-])[O-].[Tl+]`: the Potency result is “inactive”. Still for that read-out and setting: the entry for `CCN(CC)C(=O)N[C@@H]1C=C2c3cccc4[nH]cc(c34)C[C@@H]2N(C)C1` is “inactive”.
